# Experimental data published in PubChem BioAssay (Tox21).
# “And” between values parts separate entries of the source, which are not always exact repeats. Identical values can stand only once. Values without a mark were called inactive. Records with an inconclusive call do not appear. A call without a number means that no potency is given here. The source made the active and inactive calls. Calls come from the whole dose curve; as a rule, active = well fitted curve in the direction sought with a large enough effect in the repeat runs; inconclusive = weak or mixed curves; inactive = no such curve, though single readings can be large; an effect the other way counts as inactive or inconclusive.
# Legend:
# [1] = Human pregnane X receptor (PXR) small molecule agonists, qHTS cell viability counter screen (AID 1346977); note: nearly all actives have a fitted effect of over 50% in size; note: potency is the fitted concentration of half-maximal effect
# Outline: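 After a 5hr pre-incubation, PXR-Luc HepG2 cells received compounds plus positive control in DMSO and were kept 24hr at 37C. Cell viability was quantified by fluorescence from CellTiter-Fluor added for the final hour.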
# [2] = Caspase-3/7 induction in HepG2 cells by small molecules, qHTS assay (AID 1346978); note: nearly all actives have a fitted effect of over 15% in size; note: potency is the fitted concentration of half-maximal effect
# Outline: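 Caspase-3/7 induction was measured by Caspase-Glo 3/7 luminescence (30 min, room temperature) after a 17 hr compound exposure of wild-type HepG2 cells seeded at 2,000 per well and pre-incubated 5 hr.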
# [3] = Caspase-3/7 induction in CHO-K1 cells by small molecules, qHTS cell viability counter screen (AID 1346979); note: nearly all actives have a fitted effect of over 35% in size; note: potency is the fitted concentration of half-maximal effect
# Outline: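 Multiplexed with Caspase-Glo 3/7 in CHO-K1 cells, this counter screen added CellTiter-Fluor after 16hr of compound exposure and recorded fluorescence 1hr later.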
# [4] = target: Nuclear receptor subfamily 1 group I member 2 (Homo sapiens) (UniProt O75469); assay: Human pregnane X receptor (PXR) small molecule agonists, qHTS assay (AID 1346982); note: nearly all actives have a fitted effect of over 35% in size; note: potency is the fitted concentration of half-maximal effect
# Chain of Nuclear receptor subfamily 1 group I member 2 (Homo sapiens) (O75469 whole entry, looked up): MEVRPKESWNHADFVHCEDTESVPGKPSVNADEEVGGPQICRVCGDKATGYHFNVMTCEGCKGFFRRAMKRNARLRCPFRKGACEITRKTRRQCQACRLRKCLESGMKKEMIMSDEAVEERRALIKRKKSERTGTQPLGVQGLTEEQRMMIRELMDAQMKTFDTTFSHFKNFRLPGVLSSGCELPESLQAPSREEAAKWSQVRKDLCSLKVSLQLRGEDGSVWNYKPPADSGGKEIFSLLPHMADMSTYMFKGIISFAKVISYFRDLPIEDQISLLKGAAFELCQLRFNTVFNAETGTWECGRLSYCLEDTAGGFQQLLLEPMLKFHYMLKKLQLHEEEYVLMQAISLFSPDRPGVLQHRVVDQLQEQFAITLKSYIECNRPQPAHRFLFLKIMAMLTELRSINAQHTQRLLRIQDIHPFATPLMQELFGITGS
# Outline: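 Reporter HepG2 cells expressing PXR-Luc are cultured in charcoal-stripped FBS (5%), treated with compounds for 24 hr at 37 C, and assayed by ONE-Glo luminescence after 30 min at room temperature.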
# [5] = target: Cytochrome P450 2D6 (Homo sapiens) (UniProt P10635); assay: Cytochrome P450 Family 2 Subfamily D Member 6 (CYP2D6) small molecule antagonists: luciferase reporter qHTS assay (AID 1671196); note: nearly all actives have a fitted effect of over 50% in size; note: potency is the fitted concentration of half-maximal effect; for activity change, negative = inhibition: series mostly up to about 120 µM
# Chain of Cytochrome P450 2D6 (Homo sapiens) (P10635 whole entry, looked up): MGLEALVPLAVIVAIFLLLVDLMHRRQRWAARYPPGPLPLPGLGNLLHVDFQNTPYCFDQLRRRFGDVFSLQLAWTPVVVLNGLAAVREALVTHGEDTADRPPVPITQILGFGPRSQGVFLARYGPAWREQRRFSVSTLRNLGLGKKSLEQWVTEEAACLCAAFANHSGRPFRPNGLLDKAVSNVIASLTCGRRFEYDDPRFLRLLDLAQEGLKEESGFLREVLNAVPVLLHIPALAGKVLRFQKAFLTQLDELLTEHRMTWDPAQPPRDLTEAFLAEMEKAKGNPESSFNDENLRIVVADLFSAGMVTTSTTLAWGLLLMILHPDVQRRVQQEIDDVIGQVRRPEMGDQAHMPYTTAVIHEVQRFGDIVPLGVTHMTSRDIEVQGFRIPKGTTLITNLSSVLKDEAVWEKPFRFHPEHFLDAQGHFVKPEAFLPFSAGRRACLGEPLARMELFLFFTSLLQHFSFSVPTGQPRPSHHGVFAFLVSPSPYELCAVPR
# Outline: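 Test chemicals meet CYP2D6 plus proluciferin substrate (10 min, RT); NADPH regenerating solution then drives turnover for 1 h. Detection reagent halts the reaction; luminescence measured after 20 min.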
# [6] = target: Cytochrome P450 2C19 (Homo sapiens) (UniProt P33261); assay: Cytochrome P450 Family 2 Subfamily C Member 19 (CYP2C19) small molecule antagonists: luciferase reporter qHTS assay (AID 1671197); note: nearly all actives have a fitted effect of over 65% in size; note: potency is the fitted concentration of half-maximal effect; for activity change, negative = inhibition: series mostly up to about 120 µM
# Chain of Cytochrome P450 2C19 (Homo sapiens) (P33261 whole entry, looked up): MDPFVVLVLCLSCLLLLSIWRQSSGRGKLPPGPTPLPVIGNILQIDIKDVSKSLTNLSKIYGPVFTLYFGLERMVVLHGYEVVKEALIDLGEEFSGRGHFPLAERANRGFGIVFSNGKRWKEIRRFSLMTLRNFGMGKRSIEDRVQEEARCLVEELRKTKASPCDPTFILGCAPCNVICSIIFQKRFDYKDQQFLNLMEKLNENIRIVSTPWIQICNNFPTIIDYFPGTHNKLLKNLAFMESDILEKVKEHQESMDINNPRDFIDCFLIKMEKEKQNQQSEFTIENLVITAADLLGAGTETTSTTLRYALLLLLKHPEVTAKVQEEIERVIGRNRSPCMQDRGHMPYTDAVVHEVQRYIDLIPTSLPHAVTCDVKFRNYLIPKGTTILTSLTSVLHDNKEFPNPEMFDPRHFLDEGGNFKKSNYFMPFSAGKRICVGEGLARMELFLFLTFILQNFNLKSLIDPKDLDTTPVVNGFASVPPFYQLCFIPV
# Outline: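 P450-Glo CYP2C19 system: enzyme-substrate mix with compound 10 min at room temperature, then NADPH regeneration solution, 1 h at 37C. Proluciferin-to-luciferin conversion detected by luminescence after 20 min with detection reagent; ketoconazole as positive control.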
# [7] = target: Cytochrome P450 2C9 (Homo sapiens) (UniProt P11712); assay: Cytochrome P450 Family 2 Subfamily C Member 9 (CYP2C9) small molecule antagonists: luciferase reporter qHTS assay (AID 1671198); note: nearly all actives have a fitted effect of over 50% in size; note: potency is the fitted concentration of half-maximal effect; for activity change, negative = inhibition: series mostly up to about 120 µM
# Chain of Cytochrome P450 2C9 (Homo sapiens) (P11712 whole entry, looked up): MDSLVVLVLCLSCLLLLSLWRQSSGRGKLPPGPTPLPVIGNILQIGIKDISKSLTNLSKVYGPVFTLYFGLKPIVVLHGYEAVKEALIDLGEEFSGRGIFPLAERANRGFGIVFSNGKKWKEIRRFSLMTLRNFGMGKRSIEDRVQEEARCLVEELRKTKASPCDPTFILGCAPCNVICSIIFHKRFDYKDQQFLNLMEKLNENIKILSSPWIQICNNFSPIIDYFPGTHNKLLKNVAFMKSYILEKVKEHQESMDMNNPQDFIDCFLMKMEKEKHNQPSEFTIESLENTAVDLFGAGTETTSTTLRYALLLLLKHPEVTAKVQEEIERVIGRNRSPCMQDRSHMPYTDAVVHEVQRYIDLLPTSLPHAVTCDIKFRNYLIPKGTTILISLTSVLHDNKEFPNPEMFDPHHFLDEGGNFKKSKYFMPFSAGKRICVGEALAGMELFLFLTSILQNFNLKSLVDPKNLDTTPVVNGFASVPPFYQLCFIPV
# Outline: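 Enzyme-substrate mix preincubated with compound 10 min at room temperature; reaction started with NADPH regeneration solution, 1 h 37C. Luminescent luciferin product read after 20 min detection reagent.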
# [8] = target: Cytochrome P450 1A2 (Homo sapiens) (UniProt P05177); assay: Cytochrome P450 Family 1 Subfamily A Member 2 (CYP1A2) small molecule antagonists: luciferase reporter qHTS assay (AID 1671199); note: nearly all actives have a fitted effect of over 50% in size; note: potency is the fitted concentration of half-maximal effect; for activity change, negative = inhibition: series mostly up to about 120 µM
# Chain of Cytochrome P450 1A2 (Homo sapiens) (P05177 whole entry, looked up): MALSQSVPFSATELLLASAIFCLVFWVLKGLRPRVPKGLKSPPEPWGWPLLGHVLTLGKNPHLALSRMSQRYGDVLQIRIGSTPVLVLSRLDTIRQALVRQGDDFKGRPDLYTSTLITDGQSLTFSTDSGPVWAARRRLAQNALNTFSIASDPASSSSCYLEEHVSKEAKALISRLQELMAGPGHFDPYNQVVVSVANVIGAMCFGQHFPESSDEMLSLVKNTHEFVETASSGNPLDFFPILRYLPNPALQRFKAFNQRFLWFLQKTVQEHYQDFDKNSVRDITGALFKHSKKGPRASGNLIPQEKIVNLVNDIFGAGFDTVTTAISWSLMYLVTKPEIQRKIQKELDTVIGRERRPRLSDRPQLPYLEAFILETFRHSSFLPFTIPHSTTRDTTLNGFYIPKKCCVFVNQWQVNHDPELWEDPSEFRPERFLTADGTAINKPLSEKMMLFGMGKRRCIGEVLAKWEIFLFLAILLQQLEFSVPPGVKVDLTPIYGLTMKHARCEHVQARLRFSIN
# Outline: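 Steps: enzyme-substrate mix dispensed; test compounds and furafylline control pinned in; 10 min room temperature; NADPH regeneration solution added, 1 h; reaction stopped with luciferin detection reagent; luminescence read after 20 min.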
# [9] = target: Voltage-gated inwardly rectifying potassium channel KCNH2 (Homo sapiens) (UniProt Q12809); assay: Human Ether-a-go-go-Related Gene (hERG) channel small molecule antagonists: fluorescence cell-based qHTS assay (AID 1671200); note: nearly all actives have a fitted effect of over 50% in size; note: potency is the fitted concentration of half-maximal effect;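 for activity change, negative = inhibition: hERG-expressing U2OS cells given a thallium stimulus after FluxOR II dye loading; series mostly up to about 77 µM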
# Chain of Voltage-gated inwardly rectifying potassium channel KCNH2 (Homo sapiens) (Q12809 whole entry, looked up): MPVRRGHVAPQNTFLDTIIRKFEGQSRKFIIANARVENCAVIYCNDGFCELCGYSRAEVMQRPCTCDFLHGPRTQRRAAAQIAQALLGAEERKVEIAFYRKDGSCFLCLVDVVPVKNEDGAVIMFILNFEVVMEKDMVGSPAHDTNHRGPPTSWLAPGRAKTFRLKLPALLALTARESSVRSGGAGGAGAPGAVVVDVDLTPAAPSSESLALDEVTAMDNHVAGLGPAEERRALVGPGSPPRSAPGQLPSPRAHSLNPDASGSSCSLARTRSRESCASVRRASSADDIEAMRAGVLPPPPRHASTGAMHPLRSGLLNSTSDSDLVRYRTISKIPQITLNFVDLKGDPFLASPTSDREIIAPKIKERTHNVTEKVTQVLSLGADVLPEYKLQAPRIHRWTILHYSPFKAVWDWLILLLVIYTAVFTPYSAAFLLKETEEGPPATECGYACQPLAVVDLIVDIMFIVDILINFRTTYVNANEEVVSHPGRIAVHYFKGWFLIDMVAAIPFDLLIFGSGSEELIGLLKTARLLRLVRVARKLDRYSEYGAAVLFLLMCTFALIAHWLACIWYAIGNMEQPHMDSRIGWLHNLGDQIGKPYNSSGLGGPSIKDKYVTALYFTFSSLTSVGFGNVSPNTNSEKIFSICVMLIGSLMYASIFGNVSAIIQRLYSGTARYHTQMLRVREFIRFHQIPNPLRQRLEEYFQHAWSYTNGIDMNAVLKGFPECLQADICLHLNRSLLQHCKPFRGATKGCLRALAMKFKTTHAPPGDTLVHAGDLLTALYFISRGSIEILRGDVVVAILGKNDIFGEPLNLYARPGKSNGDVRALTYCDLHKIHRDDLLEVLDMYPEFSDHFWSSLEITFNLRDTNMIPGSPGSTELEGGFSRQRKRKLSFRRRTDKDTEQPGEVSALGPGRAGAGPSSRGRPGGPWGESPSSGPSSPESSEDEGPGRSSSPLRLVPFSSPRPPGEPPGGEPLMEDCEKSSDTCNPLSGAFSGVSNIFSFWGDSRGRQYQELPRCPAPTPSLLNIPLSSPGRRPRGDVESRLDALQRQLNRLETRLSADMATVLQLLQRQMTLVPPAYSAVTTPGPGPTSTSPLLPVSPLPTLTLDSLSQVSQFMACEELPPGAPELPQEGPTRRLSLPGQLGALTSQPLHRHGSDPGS
# Outline: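 Cell line hERG-U2OS; dye FluxOR II, 1 h RT dark; Tl+ stimulus; ex 480/em 540 nm, read each second for 2 min.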
# [10] = target: Cytochrome P450 3A4 (Homo sapiens) (UniProt P08684); assay: Cytochrome P450 Family 3 Subfamily A Member 4 (CYP3A4) small molecule antagonists: luciferase reporter qHTS assay (AID 1671201); note: nearly all actives have a fitted effect of over 50% in size; note: potency is the fitted concentration of half-maximal effect; for activity change, negative = inhibition: series mostly up to about 120 µM
# Chain of Cytochrome P450 3A4 (Homo sapiens) (P08684 whole entry, looked up): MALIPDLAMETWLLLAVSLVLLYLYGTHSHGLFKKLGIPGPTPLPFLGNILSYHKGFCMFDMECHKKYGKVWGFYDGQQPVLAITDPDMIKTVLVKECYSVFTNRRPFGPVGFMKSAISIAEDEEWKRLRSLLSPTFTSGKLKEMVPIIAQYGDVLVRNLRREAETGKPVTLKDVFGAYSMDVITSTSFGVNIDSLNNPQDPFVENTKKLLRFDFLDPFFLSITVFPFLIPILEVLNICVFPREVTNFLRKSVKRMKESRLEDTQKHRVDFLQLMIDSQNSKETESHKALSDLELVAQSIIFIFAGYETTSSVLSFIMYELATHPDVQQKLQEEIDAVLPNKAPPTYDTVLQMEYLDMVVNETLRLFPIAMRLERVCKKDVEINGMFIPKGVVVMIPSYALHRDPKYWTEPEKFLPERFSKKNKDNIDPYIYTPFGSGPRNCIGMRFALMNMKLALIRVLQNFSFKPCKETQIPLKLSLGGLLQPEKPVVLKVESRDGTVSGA
# Outline: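 Room-temperature assay throughout: 10 min compound–enzyme/substrate preincubation, 1 h reaction after NADPH regeneration solution, 20 min detection. Luciferin formed from proluciferin substrate is quantified by luminescence.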
# [11] = Caspase-3/7 induction in CHO-K1 cells by small molecules, qHTS assay (AID 1346980); note: nearly all actives have a fitted effect of over 15% in size
# Outline: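 Luminescent Caspase-Glo 3/7 read (30min, room temperature) quantified apoptosis induction. Cells were wild-type CHO-K1, treated with compound for 17hr at 37 C and 5% CO2.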
# [12] = Caspase-3/7 induction in HepG2 cells by small molecules, qHTS cell viability counter screen (AID 1346981); note: nearly all actives have a fitted effect of over 30% in size; note: potency is the fitted concentration of half-maximal effect; for activity change, negative = cytotoxicity: series mostly up to about 92 µM
# Outline: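 In this quantitative HTS counter screen, compounds delivered in DMSO were left on unmodified HepG2 cells for 16 hr at 37 C. Viability was then determined fluorometrically with CellTiter-Fluor, in parallel with caspase-3/7 induction in the same wells.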
# [13] = target: Nuclear receptor subfamily 1 group I member 2 (Rattus norvegicus) (UniProt Q9R1A7); assay: Rat pregnane X receptor (rPXR) activation by small molecules, qHTS assay (AID 1346983); details: rPXR luciferase reporter cells, One-Glo luminescence, 24 h; max activation: active compounds read high; note: nearly all actives have a fitted effect of over 20% in size
# Chain of Nuclear receptor subfamily 1 group I member 2 (Rattus norvegicus) (Q9R1A7 whole entry, looked up): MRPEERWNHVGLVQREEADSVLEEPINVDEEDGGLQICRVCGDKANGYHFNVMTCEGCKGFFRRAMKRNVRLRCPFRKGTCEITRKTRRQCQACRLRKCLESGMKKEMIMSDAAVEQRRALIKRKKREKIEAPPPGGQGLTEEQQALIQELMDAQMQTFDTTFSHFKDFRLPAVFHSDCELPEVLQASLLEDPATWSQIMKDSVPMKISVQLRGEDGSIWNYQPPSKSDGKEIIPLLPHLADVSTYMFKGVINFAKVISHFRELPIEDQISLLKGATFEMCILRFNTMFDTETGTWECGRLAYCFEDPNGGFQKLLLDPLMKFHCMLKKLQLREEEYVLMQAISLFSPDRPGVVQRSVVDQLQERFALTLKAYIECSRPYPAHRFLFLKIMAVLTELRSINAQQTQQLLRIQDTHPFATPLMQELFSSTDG
# Outline: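 Luminescent readout (One-Glo luciferase, 30 min room temperature) followed 24 hr compound treatment at 37 C of rPXR cells plated 2,000 per well and preincubated 5hr; qHTS format with compounds delivered in DMSO.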
# [14] = target: Nuclear receptor subfamily 1 group I member 2 (Homo sapiens) (UniProt O75469); assay: CYP3A4 induction through human pregnane X receptor (PXR) by small molecules, qHTS assay (AID 1346984); note: nearly all actives have a fitted effect of over 40% in size
# Outline: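 Induction measured in HepG2-based DPX-2 cells co-expressing human PXR and a CYP3A4 promoter-driven luciferase. After a 24-hour compound exposure, cells received CYP3A4 luciferin substrate at 3uM final for 3 hours, and light output was then recorded.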
# [15] = target: Nuclear receptor subfamily 1 group I member 2 (Homo sapiens) (UniProt O75469); assay: Human pregnane X receptor (PXR) activation by small molecules, qHTS assay (AID 1346985); note: nearly all actives have a fitted effect of over 40% in size
# Outline: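 DPX-2 cells (HepG2 co-transfected with a PXR response element and a CYP3A4-promoter luciferase construct) were seeded at 2,000 per well, rested 5 hr at 37C, then exposed to DMSO-dissolved compounds for 24 hr. Activation was read as luciferase luminescence.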
smiles,measurement,setting,value
CCCCCCCCCCn1cc[n+](CCCCCCCCCC)c1C,Potency,[1],19.4 µM (active)
same,Potency,[2],48.6 µM (active)
same,Potency,[3],6.87 µM (active)
same,Potency,[4],7.7 µM (active)
same,Potency,[5],1.26 µM (active)
same,Potency,[6],35.6 µM (active)
same,Potency,[7],40 µM (active)
same,Potency,[8],71.1 µM (active)
same,Potency,[9],0.49 µM (active)
same,Potency,[10],31.8 µM (active)
Cc1cc(CCN2CCN(c3nsc4ccccc34)CC2)cc2c1NC(=O)CC2(C)C,Potency,[1],27.3 µM (active)
same,Potency,[2],inactive
same,Potency,[11],inactive
same,Potency,[12],61.1 µM (active)
same,Potency,[4],19.3 µM (active)
same,Potency,[5],17.8 µM (active)
same,Potency,[6],71 µM (active)
same,Potency,[7],39.9 µM (active)
same,Potency,[8],35.6 µM (active)
same,Potency,[9],21.9 µM (active)
same,Potency,[10],17.8 µM (active)
Oc1cccc(-c2c3nc(c(-c4cccc(O)c4)c4ccc([nH]4)c(-c4cccc(O)c4)c4nc(c(-c5cccc(O)c5)c5ccc2[nH]5)CC4)C=C3)c1,Potency,[1],15 µM (active)
same,Potency,[2],inactive
same,Potency,[3],13.3 µM (active)
same,Potency,[11],inactive
same,Potency,[4],inactive
same,Potency,[6],38.9 µM (active)
same,Potency,[7],13.8 µM (active)
same,Potency,[9],inactive
OCCCCCCCCCCCCBr,Potency,[1],inactive
same,Potency,[2],inactive
same,Potency,[11],inactive
same,Potency,[12],inactive
same,Potency,[4],inactive
same,Potency,[5],inactive
same,Potency,[6],inactive
same,Potency,[7],inactive
same,Potency,[8],40.5 µM (active)
same,Potency,[9],inactive
same,Potency,[10],inactive
CC1=NC(C)OC1C (centres undefined),Potency,[1],inactive
same,Potency,[2],inactive
same,Potency,[11],inactive
same,Potency,[12],inactive
same,Potency,[5],71 µM (active)
same,Potency,[7],inactive
same,Potency,[10],63.3 µM (active)
CCCN(CCC)C(=O)C(CCC(=O)OCCCN1CCN(CCOC(=O)Cc2c(C)n(C(=O)c3ccc(Cl)cc3)c3ccc(OC)cc23)CC1)NC(=O)c1ccccc1 (centres undefined),Potency,[1],18.8 µM (active)
same,Potency,[3],26.6 µM (active)
same,Potency,[11],inactive
same,Potency,[12],26.6 µM (active)
same,Potency,[4],10.6 µM (active)
same,Potency,[5],27.5 µM (active)
same,Potency,[6],8.71 µM (active)
same,Potency,[7],4.9 µM (active)
same,Potency,[9],0.301 µM (active)
CC(NN)c1ccccc1 (centres undefined),"activity change, negative = cytotoxicity",[1],0.166% [at 19 µM]
same,caspase activation,[2],-0.345% [at 19 µM]
same,caspase-3/7 activation,[11],2.13% [at 19 µM]
same,"activity change, negative = cytotoxicity",[12],2.61% [at 19 µM]
same,activation,[4],7.91% [at 19 µM]
same,Potency,[5],15.1 µM (active)
same,Potency,[8],inactive
same,"activity change, negative = inhibition",[9],-1.06% [at 15.8 µM]
O=C(Oc1ccccc1)c1ccccc1C(=O)Oc1ccccc1,Potency,[1],inactive
same,Potency,[2],inactive
same,Potency,[11],inactive
same,Potency,[4],inactive
same,Potency,[5],inactive
same,Potency,[6],15.9 µM (active)
same,Potency,[7],12.6 µM (active)
same,Potency,[10],inactive
CC(=O)S[C@@H]1CC2=CC(=O)CC[C@]2(C)[C@H]2CC[C@@]3(C)[C@@H](CC[C@@]34CCC(=O)O4)[C@H]12,Potency,[1],inactive
same,Potency,[2],inactive
same,Potency,[11],inactive
same,Potency,[6],6.33 µM (active)
CC(C)C(C)(C)C(C)(C)C(C)(C)S,Potency,[1],inactive
same,Potency,[2],inactive
same,Potency,[11],inactive
same,Potency,[4],27.3 µM (active)
same,Potency,[5],39.9 µM (active)
same,Potency,[6],39.9 µM (active)
same,Potency,[7],46.1 µM (active)
same,Potency,[9],inactive
CCOC(=O)/C=C(C)/C=C/C=C(C)/C=C/c1c(C)cc(OC)c(C)c1C,Potency,[1],inactive
same,Potency,[2],inactive
same,Potency,[11],inactive
same,Potency,[12],inactive
same,max activation,[13],-4.32%
same,Potency,[14],inactive
same,Potency,[15],inactive
same,Potency,[6],11 µM (active)
same,Potency,[7],6.17 µM (active)
same,Potency,[8],24.5 µM (active)
same,Potency,[9],inactive
O=[N+]([O-])c1cc([N+](=O)[O-])c2ccc(S(=O)(=O)O)cc2c1O,Potency,[1],27.1 µM (active)
same,Potency,[3],21.6 µM (active)
CCCCCCCCCCC=O,Potency,[1],inactive
same,Potency,[3],inactive
same,Potency,[11],inactive
same,Potency,[12],inactive
same,Potency,[4],inactive
same,Potency,[5],inactive
same,Potency,[6],inactive
same,Potency,[7],inactive
same,Potency,[10],inactive
CCC(C)(C)C1CCCCC1OC(C)=O (centres undefined),Potency,[1],inactive
same,Potency,[2],inactive
same,Potency,[11],inactive
same,Potency,[4],inactive
same,Potency,[5],inactive
same,Potency,[6],inactive
same,Potency,[9],inactive
same,Potency,[10],inactive
CC(C)=CCOc1ccc(/C=C/C(=O)c2ccc(OCC=C(C)C)cc2OCC(=O)O)cc1,Potency,[1],inactive
same,Potency,[2],inactive
same,Potency,[11],inactive
same,Potency,[4],inactive
same,Potency,[8],inactive
same,Potency,[9],inactive
same,Potency,[10],inactive
Cc1ccc(O)c(C(C)(C)C)c1,Potency,[1],inactive
same,Potency,[2],61 µM (active)
same,Potency,[11],inactive
same,Potency,[12],inactive
same,Potency,[4],inactive
same,Potency,[5],inactive
same,Potency,[6],35.5 µM (active) and 35.6 µM (active)
same,Potency,[9],inactive
